Experimental data reported in PubChem BioAssay (Tox21).
The source made the active and inactive calls. Calls come from the whole dose curve; as a rule, active = well fitted curve in the direction sought with a large enough effect in the repeat runs; inconclusive = weak or mixed curves; inactive = flat fitted curve, though single readings scatter. Residues, ends and D or L forms follow the SMILES beside them.

Assay: qHTS assay to test for compound auto fluorescence at 460 nm (blue) in HepG2 cell free culture (AID 720685)
Settings: Cell-free culture medium, blue autofluorescence 405/460 nm; series mostly up to 91.3 µM
Description: U.S. Tox21 Program National Center for Advancing Translational Sciences [NCATS] NIH Chemical Genomics Center [NCGC] U.S. Environmental Protection Agency [EPA] National Institutes of Environmental Health Sciences [NIEHS] National Toxicology Program [NTP] U.S. Food and Drug Administration [FDA] Tox21 Assay Overview: Compound auto fluorescence often interferes with screening of the compound library against various biological targets and signaling pathways. Some of these compounds may have fluorophoric properties. Such properties may interfere with the assay outputs resulting in false positives and/or negatives. To decrease such complications and ensure the compound activities are relevant in terms of biological response, the Tox21 10K compound library was screened for auto fluorescence. From the fluorophores used as reporter signals in our screening assays, the auto fluorescence equivalencies of compounds against three fluorophores have been evaluated: Triamterene, Fluorescein and Rose Bengal sodium for blue, green and red fluorescence, respectively. The fluorescence intensities were measured using Excitation/Emission wavelengths at 405/460nm, 485/535nm and 540/590nm for blue, green and red labels, respectively. This assay includes the blue fluorescence data.
Tox21 Assay Protocol Summary: 5 uL of culture medium (MEM containing 10% FBS) per well was dispensed into black wall/clear bottom 1536-well plates using a Multidrop Combi Dispenser (ThermoFisher Scientific, Waltham, MA). After 23 nL compound or DMSO vehicle was transferred into assay plate by a pintool work station (Kalypsys, San Diego, CA), fluorescence intensities in the assay plates were measured by an Envision (PerkinElmer, Shelton, CT) plate reader using three labels for measuring blue, green and red fluorescence at […] 460, 535 and 590nm respectively.

Structure (SMILES)	outcome
O=C(O)c1cccc([N+](=O)[O-])c1	inactive
CCCNC(=O)NS(=O)(=O)c1ccc(Cl)cc1	inactive
Cc1noc(NS(=O)(=O)c2ccc(N)cc2)c1C	inactive
OCCc1ccccc1	inactive
CC1(C)[C@@H]2CC[C@@]1(C)C(=O)C2	inactive
O=C(c1ccccc1)C(O)c1ccccc1 (stereo not given)	inactive
Nc1ccc(C(=O)O)cc1	inactive
O=C(c1ccccc1)c1ccccc1	inactive
COC(=O)[C@H](Cc1ccccc1)NC(=O)[C@@H](N)CC(=O)O (H-Asp-Phe-OMe)	inactive
CCCN(CCC)S(=O)(=O)c1ccc(C(=O)O)cc1	inactive
Cc1ccc(O)cc1	inactive
CCCCOC(=O)CC(CC(=O)OCCCC)(OC(C)=O)C(=O)OCCCC	inactive
CCCC(CCC)C(=O)O	inactive
C/C=C/c1ccc(OC)cc1	inactive
NNC(=O)c1ccncc1	inactive
CCCCCCCCCCCCCCCC(=O)O	inactive
O=S(=O)(O)c1ccc2cc(O)ccc2c1	inactive
CC(C)(Oc1ccc(C2CC2(Cl)Cl)cc1)C(=O)O (stereo not given)	inactive
CCOc1ccc(NC(=O)CC(C)O)cc1 (stereo not given)	inactive
Cc1ccc(C)c(OCCCC(C)(C)C(=O)O)c1	inactive

Structure (SMILES)	outcome
Cn1c(=O)c2[nH]cnc2n(C)c1=O	inactive
c1ccc2[nH]ccc2c1	inactive
NC(N)=O	inactive
CC(O)CN(CCN(CC(C)O)CC(C)O)CC(C)O (stereo not given)	inactive
O=c1ccc2ccccc2o1	inactive
Cc1cc(=O)[nH]c(=S)[nH]1	inactive
Nc1ccc(S(=O)(=O)Nc2nccs2)cc1	inactive
O=C(O)CCC(=O)O	inactive
N=C(N)c1ccc(OCCCCCOc2ccc(C(=N)N)cc2)cc1	inactive
CC(O)C(=O)O (stereo not given)	inactive
O=C(O)c1cc(N=Nc2ccc(S(=O)(=O)Nc3ccccn3)cc2)ccc1O	inactive
O=C(O)CCCCCCCC(=O)O	inactive
CNC[C@H](O)c1cccc(O)c1	inactive
Oc1ccc(/C=C/c2cc(O)cc(O)c2)cc1	inactive
O=C(O)CCCCC(=O)O	inactive
Cc1ccc(S(=O)(=O)NC(=O)NN2CCCCCC2)cc1	inactive
CCC1(c2ccccc2)C(=O)NCNC1=O	inactive
O=S(=O)(O)NC1CCCCC1	inactive
CCCCC(CC)COC(=O)/C=C/c1ccc(OC)cc1 (stereo not given)	inactive
O=C(C1CCCCC1)N1CC(=O)N2CCc3ccccc3C2C1 (stereo not given)	inactive
